Data taken from PubChem BioAssay (NCI).
About 83,000 compounds went through this panel and 20% of them were active in at least one assay; those are over-represented in the sample as a whole.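 Each cell line was grown in a 96-well plate and treated with one concentration of compound for 48 hours. Values below 10 were considered active.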 Activity calls are given as the source filed them.

How the values were obtained:
Assay in all cases: NCI-60 one-dose screen, 48 h (100 = growth as untreated, 0 = no growth, -100 = all killed)
Conditions in all cases: 10 µM
SK-MEL-2 melanoma = test system: SK-MEL-2 melanoma
EKVX NSCLC = test system: EKVX NSCLC
SN12C renal = test system: SN12C renal
UO-31 renal = test system: UO-31 renal
TK-10 renal = test system: TK-10 renal
ACHN renal = test system: ACHN renal
CAKI-1 renal = test system: CAKI-1 renal
A498 renal = test system: A498 renal
CCRF-CEM leukemia = test system: CCRF-CEM leukemia
MOLT-4 leukemia = test system: MOLT-4 leukemia
SR leukemia = test system: SR leukemia
RPMI-8226 leukemia = test system: RPMI-8226 leukemia
OVCAR-8 ovarian = test system: OVCAR-8 ovarian
OVCAR-5 ovarian = test system: OVCAR-5 ovarian
OVCAR-4 ovarian = test system: OVCAR-4 ovarian
SK-OV-3 ovarian = test system: SK-OV-3 ovarian
IGROV1 ovarian = test system: IGROV1 ovarian
OVCAR-3 ovarian = test system: OVCAR-3 ovarian
HS 578T breast = test system: HS 578T breast
NCI/ADR-RES ovarian = test system: NCI/ADR-RES ovarian

Measured: growth

CC(=O)C1=C(C)NC(SCC(=O)Nc2ccc(S(=O)(=O)Nc3cc(C)on3)cc2)=NC1c1ccccc1 (stereo not given)
inactive: SK-MEL-2 melanoma 119% | EKVX NSCLC 101% | SN12C renal 111% | UO-31 renal 89.2% | TK-10 renal 112% | ACHN renal 106% | CAKI-1 renal 99.8% | A498 renal 109% | CCRF-CEM leukemia 98% | MOLT-4 leukemia 109% | SR leukemia 94.1% | RPMI-8226 leukemia 99.8% | OVCAR-8 ovarian 107% | OVCAR-5 ovarian 109% | OVCAR-4 ovarian 100% | SK-OV-3 ovarian 101% | IGROV1 ovarian 114% | OVCAR-3 ovarian 107% | HS 578T breast 95.6% | NCI/ADR-RES ovarian 103%

Nc1nc(Nc2ccc(Cl)cc2)nn1Cc1cccc(Br)c1
active: A498 renal -1.15%
inactive: SK-MEL-2 melanoma 27.2% | EKVX NSCLC 22.3% | SN12C renal 41.1% | UO-31 renal 18.2% | TK-10 renal 61.1% | ACHN renal 22.8% | CAKI-1 renal 26.9% | CCRF-CEM leukemia 34.3% | MOLT-4 leukemia 20.1% | SR leukemia 30.6% | RPMI-8226 leukemia 29.1% | OVCAR-8 ovarian 54.9% | OVCAR-5 ovarian 49.7% | OVCAR-4 ovarian 46.8% | SK-OV-3 ovarian 47.2% | IGROV1 ovarian 13% | OVCAR-3 ovarian 47.7% | HS 578T breast 18.2% | NCI/ADR-RES ovarian 25.7%

COc1ccc(/C=N/N=C(\C)c2ccc3c(c2)Nc2ccccc2S3)cc1O
inactive: SK-MEL-2 melanoma 48.5% | EKVX NSCLC 40.4% | SN12C renal 70.1% | UO-31 renal 47% | TK-10 renal 70.6% | ACHN renal 43.3% | CAKI-1 renal 55.1% | A498 renal 75.5% | CCRF-CEM leukemia 33.9% | MOLT-4 leukemia 13.6% | SR leukemia 32.6% | RPMI-8226 leukemia 28.3% | OVCAR-8 ovarian 62.8% | OVCAR-5 ovarian 71.4% | OVCAR-4 ovarian 41.7% | SK-OV-3 ovarian 87.3% | IGROV1 ovarian 70.1% | OVCAR-3 ovarian 72.8% | HS 578T breast 73.7% | NCI/ADR-RES ovarian 34.8%

CCCn1c(=O)c2[nH]c(-c3ccc(OCc4nc5ccc(C#N)cc5[nH]4)cc3)nc2n(CCC)c1=O
inactive: SK-MEL-2 melanoma 96.8% | EKVX NSCLC 80.6% | SN12C renal 76.5% | UO-31 renal 67.8% | TK-10 renal 107% | ACHN renal 70.4% | CAKI-1 renal 89.6% | A498 renal 79.1% | CCRF-CEM leukemia 83.6% | MOLT-4 leukemia 75.6% | SR leukemia 59.5% | RPMI-8226 leukemia 68.9% | OVCAR-8 ovarian 66.3% | OVCAR-5 ovarian 113% | OVCAR-4 ovarian 78.9% | SK-OV-3 ovarian 85.5% | IGROV1 ovarian 62.2% | OVCAR-3 ovarian 68% | HS 578T breast 40% | NCI/ADR-RES ovarian 97.1%

Cc1ccc(/C=C/C(=O)c2ccc(S(=O)(=O)NCCNc3nc(Nc4ccc(F)cc4)nc(N(C)C)n3)cc2)cc1
active: SN12C renal -83.9% | SR leukemia 1.14% | RPMI-8226 leukemia 4.72% | OVCAR-8 ovarian 3.72% | OVCAR-3 ovarian -55.9%
inactive: SK-MEL-2 melanoma 84.5% | EKVX NSCLC 30.7% | UO-31 renal 36.8% | TK-10 renal 100% | ACHN renal 11.9% | CAKI-1 renal 29.3% | A498 renal 37.3% | CCRF-CEM leukemia 17.6% | MOLT-4 leukemia 10.1% | OVCAR-5 ovarian 39.2% | OVCAR-4 ovarian 21.8% | SK-OV-3 ovarian 94.7% | IGROV1 ovarian 52.1% | HS 578T breast 68.8% | NCI/ADR-RES ovarian 14.7%

CCOc1ccc(Nc2nc3ccccc3nc2Nc2ccc(OCC)cc2)cc1
inactive: SK-MEL-2 melanoma 89% | EKVX NSCLC 46.6% | SN12C renal 54.7% | UO-31 renal 54.9% | TK-10 renal 72% | ACHN renal 52.9% | CAKI-1 renal 51.4% | A498 renal 69.1% | CCRF-CEM leukemia 23.7% | SR leukemia 42.2% | RPMI-8226 leukemia 18.5% | OVCAR-8 ovarian 58.3% | OVCAR-5 ovarian 107% | OVCAR-4 ovarian 52.7% | SK-OV-3 ovarian 108% | IGROV1 ovarian 55% | OVCAR-3 ovarian 22.5% | HS 578T breast 107% | NCI/ADR-RES ovarian 65%
active: MOLT-4 leukemia 9.99%

Cc1ccc2nc(COc3ccc(C(=O)NNC(=S)NCCc4ccccc4)cc3)[nH]c2c1
active: OVCAR-4 ovarian -4.14%
inactive: SK-MEL-2 melanoma 81.7% | EKVX NSCLC 95% | SN12C renal 77.3% | UO-31 renal 84.3% | TK-10 renal 111% | ACHN renal 101% | CAKI-1 renal 96.2% | A498 renal 134% | CCRF-CEM leukemia 98.3% | MOLT-4 leukemia 96.1% | SR leukemia 88.2% | RPMI-8226 leukemia 87.7% | OVCAR-8 ovarian 13.1% | OVCAR-5 ovarian 88.9% | SK-OV-3 ovarian 83.4% | IGROV1 ovarian 52.9% | OVCAR-3 ovarian 105% | HS 578T breast 41.1% | NCI/ADR-RES ovarian 75.4%

O=C(/C=C/Nc1ccc(F)cc1F)c1ccc2c(c1)Nc1ccccc1S2
inactive: SK-MEL-2 melanoma 86.5% | EKVX NSCLC 74.2% | SN12C renal 82% | UO-31 renal 80.3% | TK-10 renal 100% | ACHN renal 78.6% | CAKI-1 renal 83.9% | A498 renal 108% | CCRF-CEM leukemia 73.8% | MOLT-4 leukemia 66.7% | SR leukemia 31.7% | RPMI-8226 leukemia 78.2% | OVCAR-8 ovarian 64.6% | OVCAR-5 ovarian 86.8% | OVCAR-4 ovarian 68.2% | SK-OV-3 ovarian 95.2% | IGROV1 ovarian 77.9% | OVCAR-3 ovarian 100% | HS 578T breast 63% | NCI/ADR-RES ovarian 57.1%
